# Hits are enriched below; roughly 4.8% of the tested compounds scored in any of these assays.
# DAX1 inh-1 = DAX1 (NR0B1) inhibition, primary screen; HEK293T StAR-luciferase reporter, SF-1/DAX-1 repression relief; inhibition, % at 6.8 µM; hit rate 1.1% among 370,000; AID 652010;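 active = inhibition above the mean over all tested compounds plus 3 SD, cut at about 3.6% in these data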;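 note: 0% = DAX-1 cells with DMSO and 100% = cells lacking DAX-1 with DMSO; higher inhibition means more luminescence from relief of DAX-1 repression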
# DAX1 inh-2 = NR0B1 (DAX1) inhibition | HEK293 Gal4-DAX1 luciferase reporter, luminescence | inhibition, % at 6.75 µM | hit rate 0.99% among 340,000 | AID 504766;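 active = inhibition above the mean over all tested compounds plus 3 SD, cut at about 4.2% in these data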;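 note: 0% = DAX1-transfected cells with DMSO and 100% = empty-vector control cells with DMSO; inhibition shows as a rise in luminescence from relieved DAX1 repression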
# Target sequence (P51843 207-470 limits assumed): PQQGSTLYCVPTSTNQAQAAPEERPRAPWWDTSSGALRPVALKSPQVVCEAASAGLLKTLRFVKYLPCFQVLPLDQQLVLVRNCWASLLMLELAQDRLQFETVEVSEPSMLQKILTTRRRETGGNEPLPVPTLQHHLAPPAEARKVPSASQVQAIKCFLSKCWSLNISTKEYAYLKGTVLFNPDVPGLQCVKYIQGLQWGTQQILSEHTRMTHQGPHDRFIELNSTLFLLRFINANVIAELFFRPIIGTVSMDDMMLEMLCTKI
# SMARCA2 activ = activators of SMARCA2 function; MG213 cells, MMTV-luciferase reporter, dexamethasone, overnight; activation, % at 9.1 µM; hit rate 1% among 370,000; AID 652017; in the data active = activation above about 7.8%;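 note: 0% = vehicle wells and 100% = reference activator wells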
# hgDAF12 agonist = agonists of H. glycines DAF-12 nuclear receptor | activation, % at 6.8 µM | HEK293 GAL4-hgDAF12 UAS-luciferase reporter, agonist luminescence; normalized to butyrate control | hit rate 1.8% among 370,000 | AID 687014;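 active = activation above a cutoff set at the mean of all screened compounds plus 3 SD, cut at about 10% in these data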;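 note: 0% = DMSO wells and 100% = sodium butyrate wells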
# hcDAF12 agonist = activates DAF-12 receptor from parasite H. contortus. hit rate 1.4% among 370,000. activation, % at 6.8 µM. HEK293 hcDAF-12 lit1-tk-luc reporter, luminescence; 0% DMSO, 100% Δ7-dafachronic acid;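 active = activation above the mean of all tested compounds plus 3 SD, cut at about 5.5% in these data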;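 note: 100% = response to 3 µM Δ7-dafachronic acid high control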
# ssDAF12 agonist = activators of S. stercoralis DAF-12 nuclear receptor; HEK293 ssDAF-12/GRIP1 lit1-tk-luc reporter, luminescence; % of 3 µM dafachronic acid response; activation, % at 6.8 µM; hit rate 1% among 370,000; AID 652126;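 active = activation above the mean over all tested compounds plus 3 SD, cut at about 0.9% in these data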;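 note: 0% = DMSO-only wells and 100% = 3 µM delta7-dafachronic acid wells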
# DAX1 inh confirm = NR0B1 (human) inhibition, confirmation. HEK293T StAR-promoter luciferase reporter, SF-1/DAX-1 repression. inhibition, % at 6.8 µM. hit rate 87% among 2,400. shares compounds with DAX1 inh-1;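 active = inhibition above the average of every tested compound plus 3 SD, cut at about 3.8% in these data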;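 note: 0% = DAX-1 cells with DMSO and 100% = no DAX-1 control cells with DMSO; active compounds raise luminescence by relieving repression of the StAR reporter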
# SF1 mutant ctr = counter-screen for DAX1 inhibitors: nonselective inhibitors with SF-1 AF2 mutant | shares compounds with DAX1 inh-1 | HEK293 StAR-luciferase, luminescence | inhibition, % at 6.8 µM | hit rate 78% among 2,400;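 active = inhibition above the mean of all tested compounds plus 3 SD, cut at about 3% in these data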;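 note: 0% = DAX-1 transfected cells with DMSO and 100% = cells without DAX-1 with DMSO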
# SMARCA2 conf = confirmation of SMARCA2 (BRM) function activators; hit rate 30% among 3,500; MG213 cells, MMTV-luciferase with dexamethasone, luminescence, overnight; MG213 cells expressing E1A, Rb sequestered; DMSO wells 0%, reference activator 100%; activation, % at 9.1 µM; shares compounds with SMARCA2 activ;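 active = activation above its plate's cutoff, the mean activation of tested wells plus 3 SD, cut at about 7.9% in these data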
# VP16 Luc act = activates GAL4-VP16 luciferase, flagging SMARCA2 activator hits | hit rate 41% among 3,500 | AID 686939 | HEK293 GAL4-VP16 pG5luc reporter, luciferase luminescence; scaled: DMSO wells 0%, SAHA wells 100% | activation, % at 9.1 µM | shares compounds with SMARCA2 activ;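 active = activation above the solvent-only control well mean plus 3 SD, averaged across control plates, cut at about 5.2% in these data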
# LXR ag = activates human LXR-beta, counter-screen for hcDAF-12 agonists | 3,400 tested, under 10 active | activation, % at 6.8 µM | HEK293 Gal4-LXR tk-luc reporter, luminescence, 24 h; normalized: DMSO 0%, positive control 100% | shares compounds with hcDAF12 agonist | AID 743027;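 active = mean percent activation of the reporter above a cutoff set as the average over tested compounds plus their standard deviation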
# hcDAF12 conf = hcDAF-12 agonism, confirmation assay; shares compounds with hcDAF12 agonist; HEK293 hcDAF-12 lit1-tk-luc reporter, luminescence; % of Δ7-dafachronic acid response; activation, % at 6.8 µM; hit rate 61% among 3,400; AID 743032;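 active = mean activation across triplicate tests above the threshold derived from the earlier primary screen, cut at about 5.5% in these data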;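 note: 0% = DMSO only wells and 100% = 3 µM Δ7-dafachronic acid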
# hgDAF12 ag = confirmation of H. glycines DAF-12 agonists | HEK293 GAL4-hgDAF12 luciferase reporter, agonist mode; percent of butyrate response | activation, % at 6.8 µM | shares compounds with hgDAF12 agonist | AID 743050 | hit rate 80% among 3,300;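 active = mean activation over triplicate wells above the hit cutoff derived from the earlier primary screen, cut at about 11% in these data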;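 note: 0% = DMSO low control and 100% = 2 mM sodium butyrate high control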
# LXRb DAF12 ctr = LXR-beta agonism as DAF-12 counter-screen; HEK293 Gal4-LXR luciferase reporter, 24 h; 3,300 tested, under 10 active; activation, % at 6.8 µM; shares compounds with hgDAF12 agonist; AID 743051;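 active = mean activation of the triplicate above a set limit carried over from the primary screen, none filed active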
# Numbers without * were called inactive; · = no result given.
SMILES,DAX1 inh-1,DAX1 inh-2,SMARCA2 activ,hgDAF12 agonist,hcDAF12 agonist,ssDAF12 agonist,DAX1 inh confirm,SF1 mutant ctr,hgDAF12 ag,LXRb DAF12 ctr,others
CCCn1c(=N)n(CC(=O)c2cccs2)c2ccccc21,-0.1,-0.6,1.3,-2.5,-3.7,-1.3,·,·,·,·,
Cc1coc2c(C)c3oc(=O)c(CCC(=O)N4C[C@H]5C[C@@H](C4)c4cccc(=O)n4C5)c(C)c3cc12,0.8,1.3,3.7,-1.7,1.9,-1.7,·,·,·,·,
O=C(CSc1nnc(-c2csc3c2CCCC3)o1)Nc1ccccc1,10.4*,-0.2,2.9,17.7*,14.3*,2.1*,19.1*,7.2*,16.0*,1.2,LXR ag=2.2;hcDAF12 conf=18.9*
CC/C(=N\NC(=O)c1ccoc1C)c1ccc(C)o1,7.1*,1.0,3.6,22.8*,9.2*,2.1*,2.4,2.7,9.3,0.3,LXR ag=-0.1;hcDAF12 conf=1.7
O=C(Nc1nnc(-c2ccc3c(c2)CCCC3)o1)c1ccccc1Cl,-0.3,0.9,-2.6,5.0,-1.1,-1.2,·,·,·,·,
N#C/C(=N\Nc1ccc(F)cc1)C(=N)N1CCCCCC1,7.0*,4.4*,12.0*,14.4*,9.2*,0.4,14.6*,4.0*,17.9*,0.8,SMARCA2 conf=14.8*;VP16 Luc act=19.2*;LXR ag=1.4;hcDAF12 conf=7.3*
O=C(NCCOc1cccc(Oc2ccccc2)c1)c1cc(-n2cnnc2)ccc1Cl,-1.1,-1.0,-0.9,-0.7,-1.1,-1.4,·,·,·,·,
S=C(c1ccc(-c2ccc(Cl)cc2)o1)N1CCCCC1,5.3*,4.8*,4.9,15.4*,3.8,0.2,14.8*,9.0*,19.7*,1.0,
CC(C)(C)c1cc(NC(=O)c2ccco2)no1,12.7*,0.7,4.8,13.8*,13.8*,1.0*,12.3*,7.0*,14.9*,0.6,LXR ag=1.3;hcDAF12 conf=6.2*
C=CCn1c(C)cc(C(=O)Cn2nc(C(=O)O)c3ccccc3c2=O)c1C,5.0*,1.9,7.9*,15.3*,1.7,0.9*,10.2*,4.0*,13.2*,0.7,
Cc1cccc(Nc2nnc(SCC(=O)Nc3cccnc3Cl)s2)c1,0.0,2.5,-3.1,-0.6,-0.2,-1.2,·,·,·,·,
CC1CCN(c2nc3ccc(C(=O)NCCCN4CCCCC4C)cc3s2)CC1 (stereo unspecified),7.2*,-2.3,8.1*,14.7*,4.0,1.6*,11.9*,7.1*,15.1*,0.9,SMARCA2 conf=15.4*;VP16 Luc act=14.6*
Cn1c(=N)n(CC(=O)c2cccs2)c2ccccc21,6.0*,4.0,2.0,17.4*,14.9*,0.8,4.3*,4.0*,12.8*,0.4,LXR ag=0.6;hcDAF12 conf=9.5*
